Results on eight molecules are retold here after PubChem BioAssay (NCI).

This test can be described thus: NCI Yeast Anticancer Drug Screen. Data for the sgs1 strain (AID 173).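 Also: 0% = growth of vehicle-only control cultures.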 Conditions: S. cerevisiae sgs1 mutant, active compounds read high. On the procedure: Growth inhibition of yeast strains with defined genetic alterations is measured as a screen for potential anti-cancer activity. Selected strains with alterations in DNA damage repair or cell cycle control were exposed to compounds and growth inhibition was measured relative to vehicle treated controls. The strain used in this assay is sgs1

This is part of a sample that, as a whole, favours compounds with a hit. Of some 79,000 tested, about 15% had one in any assay. Values without a mark were called inactive. The source made the active and inactive calls. Rule as the data show it: active = growth inhibition above about 70%; inactive = the rest.

Take `CCN(CC)N=Nc1c(C(N)=O)n[nH]c1C`: the growth inhibition is -1% (at 1.2 µM); -1% (at 3.7 µM); -2% (at 11.0 µM); 9% (at 33.0 µM); 43% (at 100.0 µM).
On to `CC(=O)CC(=O)/C=C/c1cccs1`, for which the growth inhibition was -18% (at 1.2 µM); -8% (at 3.7 µM); 26% (at 11.0 µM); 30% (at 33.0 µM); 93% (active) (at 100.0 µM).
The like results for `CN(C)c1ccc(N=Nc2ccccn2)cc1` were, in that order, -6%, 5%, 25%, 88% (active) and 94% (active).
The corresponding values for `Cc1ccc(S(=O)(=O)N/N=C/C2(c3ccccc3)c3ccccc3-c3ccccc32)cc1` are 16%, 15%, 45%, 82% (active) and 80% (active).
The like results for `COc1ccc(N=Nc2ccc3oc(=O)c(C(=O)Nc4ccccc4)cc3c2)cc1` were, in that order, -9%, 18%, 93% (active), 97% (active) and 96% (active).
Turning to `CN(N=O)c1ccc(/C=C/c2ccnc3ccccc23)cc1`, the growth inhibition was -2% (at 1.2 µM); 3% (at 3.7 µM); 10% (at 11.0 µM); 55% (at 33.0 µM); 90% (active) (at 100.0 µM).
The corresponding values for `O=C(/C=C/c1cccc(Br)c1)c1ccc(Cl)cc1` are -67%, -42%, -7%, 31% and 73% (active).
With `O=C(NCCCCCN1CCC2(CCCCC2)CC1)C(C1CCCCC1)C1CCCCC1`, the growth inhibition is 2% (at 1.2 µM); 24% (at 3.7 µM); 86% (active) (at 11.0 µM); 99% (active) (at 33.0 µM); 98% (active) (at 100.0 µM).
